The source of these data is PubChem BioAssay (Tox21).

Molecules are shown by their SMILES. “And” between values parts separate entries of the source, which are not always exact repeats. Equal entries are not always repeated. Inconclusive results are not listed. Unmarked numbers belong to inactive results. The source made the active and inactive calls. Calls come from the whole dose curve; as a rule, active = well fitted cell-killing curve with a large enough effect in the repeat runs; inconclusive = weak or mixed curves, or effect the other way; inactive = flat fitted curve, though single readings scatter.

Experiment [1] in a line: cAMP Responsive Elements (CRE) small molecule antagonists, cell-based qHTS assay: qHTS cell viability counter screen (AID 2060913). Note: nearly all actives have a fitted effect of over 40% in size. The conditions noted are these: CRE-bla HEK293T viability, CellTiter-Glo luminescence, 5 h; series mostly up to 92.4 µM. Summed up: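 Cytotoxicity read in the same wells as the CRE-bla HEK293T antagonist assay: after 3 h compound with 0.25 uM NKH477 final and 2 h beta-lactamase substrate, CellTiter-Glo luminescence measured.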
On the technique in general: In qHTS, concentration-response curves come from the screen itself.

A short description of experiment [2]: cAMP Responsive Elements (CRE) small molecule agonists, cell-based qHTS assay: qHTS cell viability counter screen (AID 2060914). Note: nearly all actives have a fitted effect of over 50% in size. The conditions noted are these: CRE-bla HEK293T viability, CellTiter-Glo luminescence, 5 h; series mostly up to 92.4 µM. Summed up:
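Cytotoxicity counter screen multiplexed with the CRE-bla reporter assay in HEK 293T cells: 3 h compound exposure at 37 °C, followed by CellTiter-Glo luminescence measured in the same wells.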
% is set by controls: 0 for no effect and ±100 for the full control effect; potency is the fitted concentration of half-maximal effect.

For `COc1ccc(CCC(C)=O)cc1`, the Potency entry in experiment [1] and in experiment [2] was “inactive” throughout.
As to `CN(C)CCOC(C)(c1ccccc1)c1ccccn1` (stereo not drawn), the Potency result in experiment [1] and in experiment [2] was “inactive” in each case.
With `CC(C)c1cccc(C(C)C)c1NC(=O)NS(=O)(=O)c1cc(C(C)(C)O)co1`, the Potency entry in experiment [1] and in experiment [2] was “inactive” throughout.
For the compound `COC(C)OC`, the Potency result in experiment [1] and in experiment [2] was “inactive” each time.
With `COc1ccc(OC(=O)N(CC(=O)O)Cc2ccc(OCCc3nc(-c4ccccc4)oc3C)cc2)cc1`, the Potency result in experiment [1] and in experiment [2] was “inactive” each time.
On to `O=S(=O)(O)c1cccc(S(=O)(=O)O)c1`, for which the Potency result in experiment [1] and in experiment [2] was “inactive” each time.
Regarding `CCN=c1cc2oc3cc(NCC)c(C)cc3c(-c3ccccc3C(=O)OCC)c-2cc1C`, the Potency in experiment [1] is 68.3 µM (active) and 50.8 µM (active); in experiment [2], 68.3 µM (active) and 61.1 µM (active).
As to `COc1cc(C(=O)NC2CCCNC2)cc(OC)c1OC` (stereo not drawn), the Potency entry in experiment [1] and in experiment [2] was “inactive” throughout.
Regarding `Cc1ccc(N(C)C)cc1`, the Potency result in experiment [1] and in experiment [2] was “inactive” each time.
Regarding `CC1=CC(=O)CCC1`, the Potency result in experiment [1] and in experiment [2] was “inactive” in each case.
Turning to `CCC(CC)Nc1ccc(C)c(C)c1`, the Potency result in experiment [1] and in experiment [2] was “inactive” each time.
For `CCCOC(=O)c1ccc(N)cc1`, the Potency entry in experiment [1] and in experiment [2] was “inactive” each time.
Take `C=C[Si](OC(C)=O)(OC(C)=O)OC(C)=O`: the Potency entry in experiment [1] and in experiment [2] was “inactive” throughout.
For the compound `N[C@H](C(=O)O)c1ccc(O)cc1`, the viability change, negative = cytotoxic in experiment [1] was 2.5% [at 18.9 µM]. For the same compound, in experiment [2], the activity change, negative = cytotoxicity is -13.1% [at 18.9 µM].
Consider `C[C@@H]1O[C@@H](OC[C@H]2O[C@@H](Oc3c(-c4ccc(O)c(O)c4)oc4cc(O)cc(O)c4c3=O)[C@H](O)[C@@H](O)[C@@H]2O)[C@H](O)[C@H](O)[C@H]1O`, for which the Potency entry in experiment [1] and in experiment [2] was “inactive” in each case.
For `CC1=C(CC=O)C(C)(C)CCC1`, the Potency result in experiment [1] and in experiment [2] was “inactive” in each case.
For the compound `Nc1c(Cl)cc(Cl)cc1[N+](=O)[O-]`, the Potency entry in experiment [1] and in experiment [2] was “inactive” throughout.
Regarding `CCCCC[Si](OCC)(OCC)OCC`, the Potency entry in experiment [1] and in experiment [2] was “inactive” each time.
On to `COc1ccc(C)cc1[N+](=O)[O-]`, for which the Potency entry in experiment [1] and in experiment [2] was “inactive” each time.
Regarding `O=C(O)CCCCCCCCCC(=O)O`, the Potency entry in experiment [1] and in experiment [2] was “inactive” in each case.
As to `O=C(c1ccccc1)c1ccccc1O`, the Potency result in experiment [1] and in experiment [2] was “inactive” each time.
Regarding `C=CCc1cc(OC)c(O)c(C(=O)NCCO)c1`, the Potency result in experiment [1] and in experiment [2] was “inactive” each time.
With `CCNC(=O)NCCCOc1cccc(CN2CCCCC2)c1`, the Potency result in experiment [1] and in experiment [2] was “inactive” each time.
Consider `CC(C)=CCC/C(C)=C\CO`, for which the Potency entry in experiment [1] and in experiment [2] was “inactive” each time.
Turning to `O=C(CS)OCCOC(=O)CS`, the Potency entry in experiment [1] and in experiment [2] was “inactive” in each case.
As to `CC(C)(c1cc(Br)c(OCC(Br)CBr)c(Br)c1)c1cc(Br)c(OCC(Br)CBr)c(Br)c1` (stereo not drawn), the Potency entry in experiment [1] and in experiment [2] was “inactive” in each case.
`C/C=C(\C)C(=O)OCCC(C)CCC=C(C)C` (stereo not drawn): the Potency entry in experiment [1] and in experiment [2] was “inactive” each time.
For `CCCn1cnc2c1c(=O)n(CCCCC(C)=O)c(=O)n2C`, the Potency result in experiment [1] and in experiment [2] was “inactive” throughout.
As for `CN1CCN(c2c(F)cc3c(=O)c(C(=O)O)cn(CCF)c3c2F)CC1`, the Potency entry in experiment [1] and in experiment [2] was “inactive” each time.
`CN1CCC(OC(c2ccccc2)c2ccccc2)CC1`: the Potency entry in experiment [1] and in experiment [2] was “inactive” in each case.
Turning to `CCCO[Si](OCCC)(OCCC)OCCC`, the Potency result in experiment [1] and in experiment [2] was “inactive” throughout.
For `C/C=C1\[C@H]2C=C(C)C[C@]1(N)c1ccc(=O)[nH]c1C2`, the Potency entry in experiment [1] and in experiment [2] was “inactive” in each case.
For `CN1CCN(C(=O)C2CCCCC2)CC1`, the Potency result in experiment [1] and in experiment [2] was “inactive” in each case.
Turning to `CCCCOC(=O)CO`, the Potency result in experiment [1] and in experiment [2] was “inactive” in each case.
